Source: PubChem BioAssay (Tox21)
Values joined by “and” are separate entries in the source; they are usually repeats but may differ in a detail not shown here. Equal values may be shown once. Unmarked numbers belong to inactive results. Inconclusive results are not listed. Where a call stands in place of a potency, no number is given. Active and inactive are the calls of the source. Calls follow the shape of the dose curve; as a rule, active = well fitted curve in the direction sought with a large enough effect in the repeat runs; inconclusive = weak or mixed curves; inactive = no such curve, though single readings can be large; an effect the other way counts as inactive or inconclusive.

Legend:
[1] = Human pregnane X receptor (PXR) small molecule agonists, qHTS cell viability counter screen (AID 1346977); also: nearly all actives have a fitted effect of over 50% in size
Procedure, shortened: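 Cytotoxicity counter screen run in the same wells as the PXR luciferase assay, using PXR-Luc HepG2 cells in charcoal-stripped serum medium. Viability: CellTiter-Fluor fluorescence after 24hr compound treatment.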

[2] = Caspase-3/7 induction in HepG2 cells by small molecules, qHTS assay (AID 1346978); also: nearly all actives have a fitted effect of over 15% in size
Procedure, shortened: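 Wild-type HepG2 cells (2,000/well) were settled 5 h at 37 C, 5% CO2, then exposed to compounds in DMSO for 17 h. Caspase-3/7 activity was read by luminescence 30 min after adding Caspase-Glo 3/7 reagent at room temperature.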

[3] = Caspase-3/7 induction in CHO-K1 cells by small molecules, qHTS cell viability counter screen (AID 1346979); also: nearly all actives have a fitted effect of over 35% in size
Procedure, shortened: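 Cytotoxicity counter screen run in parallel with the caspase-3/7 assay: CHO-K1 cells, 16hr compound treatment at 37C, then CellTiter-Fluor for 1hr before fluorescence reading.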

[4] = Caspase-3/7 induction in CHO-K1 cells by small molecules, qHTS assay (AID 1346980); also: nearly all actives have a fitted effect of over 15% in size
Procedure, shortened: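 Wild-type cells were seeded at 1,500 per well and settled 5 hr at 37 C, 5% CO2, then exposed to DMSO-dissolved compounds for 17 hr. Caspase-Glo 3/7 reagent was added, and luminescence was read after 30min at room temperature.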

[5] = Caspase-3/7 induction in HepG2 cells by small molecules, qHTS cell viability counter screen (AID 1346981); also: series mostly up to about 92 µM; nearly all actives have a fitted effect of over 30% in size
Procedure, shortened: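 Counter screen for cytotoxicity: HepG2 exposed 16 hr to compounds, then CellTiter-Fluor viability signal (fluorescence, 1 hr reagent incubation).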

[6] = biological target: Nuclear receptor subfamily 1 group I member 2 (Homo sapiens) (UniProt O75469); experiment: Human pregnane X receptor (PXR) small molecule agonists, qHTS assay (AID 1346982); also: nearly all actives have a fitted effect of over 35% in size; also: potency is read from the fitted curve at half-maximal effect
Procedure, shortened: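 Luminescence (ONE-Glo, 30 min RT) after 24 hr compound exposure of PXR-Luc HepG2 cells; cells rested 5 hr post-plating in 5% charcoal-stripped FBS medium.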

[7] = biological target: Nuclear receptor subfamily 1 group I member 2 (Rattus norvegicus) (UniProt Q9R1A7); experiment: Rat pregnane X receptor (rPXR) activation by small molecules, qHTS assay (AID 1346983); conditions: rPXR luciferase reporter cells, One-Glo luminescence, 24 h; max activation: stronger effect = higher value; also: nearly all actives have a fitted effect of over 20% in size
Procedure, shortened: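 Cell-based rPXR luciferase reporter assay, 2,000 cells per well, rested 5hr at 37 C before compound addition in DMSO, then 24 hr at 37 C. One-Glo reagent was added and luminescence read after 30 min at room temperature.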

[8] = biological target: Nuclear receptor subfamily 1 group I member 2 (Homo sapiens) (UniProt O75469); experiment: CYP3A4 induction through human pregnane X receptor (PXR) by small molecules, qHTS assay (AID 1346984); also: nearly all actives have a fitted effect of over 40% in size
Procedure, shortened: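 DPX-2 reporter cells; 24h cpd, 37C; Luciferin-IPA 3uM final x3h; One-Glo 30 min RT; lumi read.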

[9] = biological target: Nuclear receptor subfamily 1 group I member 2 (Homo sapiens) (UniProt O75469); experiment: Human pregnane X receptor (PXR) activation by small molecules, qHTS assay (AID 1346985); also: nearly all actives have a fitted effect of over 40% in size
Procedure, shortened: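 DPX-2 cells (HepG2 co-transfected with a PXR response element and a CYP3A4-promoter luciferase construct) were seeded at 2,000 per well, rested 5 hr at 37C, then exposed to DMSO-dissolved compounds for 24 hr. Activation was read as luciferase luminescence.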

[10] = biological target: Cytochrome P450 2D6 (Homo sapiens) (UniProt P10635); experiment: Cytochrome P450 Family 2 Subfamily D Member 6 (CYP2D6) small molecule antagonists: luciferase reporter qHTS assay (AID 1671196); also: nearly all actives have a fitted effect of over 50% in size; also: potency is read from the fitted curve at half-maximal effect
Procedure, shortened: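 Inhibition of CYP2D6 was gauged by loss of luminescence, since light produced tracks the luciferin generated from a proluciferin substrate. A 10 min room-temperature preincubation preceded 1 h NADPH-supported turnover.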

Chain of Nuclear receptor subfamily 1 group I member 2 (Rattus norvegicus) (Q9R1A7 whole entry, looked up): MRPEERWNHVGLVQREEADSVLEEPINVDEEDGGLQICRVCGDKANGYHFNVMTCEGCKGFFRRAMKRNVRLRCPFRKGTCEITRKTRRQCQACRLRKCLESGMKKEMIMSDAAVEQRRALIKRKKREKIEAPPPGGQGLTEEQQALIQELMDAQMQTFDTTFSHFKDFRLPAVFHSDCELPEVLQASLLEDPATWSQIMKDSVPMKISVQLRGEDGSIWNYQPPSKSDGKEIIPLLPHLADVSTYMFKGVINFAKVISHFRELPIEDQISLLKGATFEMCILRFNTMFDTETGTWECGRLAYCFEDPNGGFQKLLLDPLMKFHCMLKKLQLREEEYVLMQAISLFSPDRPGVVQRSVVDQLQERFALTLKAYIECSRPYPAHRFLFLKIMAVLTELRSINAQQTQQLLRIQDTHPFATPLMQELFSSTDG
Chain of Nuclear receptor subfamily 1 group I member 2 (Homo sapiens) (O75469 whole entry, looked up): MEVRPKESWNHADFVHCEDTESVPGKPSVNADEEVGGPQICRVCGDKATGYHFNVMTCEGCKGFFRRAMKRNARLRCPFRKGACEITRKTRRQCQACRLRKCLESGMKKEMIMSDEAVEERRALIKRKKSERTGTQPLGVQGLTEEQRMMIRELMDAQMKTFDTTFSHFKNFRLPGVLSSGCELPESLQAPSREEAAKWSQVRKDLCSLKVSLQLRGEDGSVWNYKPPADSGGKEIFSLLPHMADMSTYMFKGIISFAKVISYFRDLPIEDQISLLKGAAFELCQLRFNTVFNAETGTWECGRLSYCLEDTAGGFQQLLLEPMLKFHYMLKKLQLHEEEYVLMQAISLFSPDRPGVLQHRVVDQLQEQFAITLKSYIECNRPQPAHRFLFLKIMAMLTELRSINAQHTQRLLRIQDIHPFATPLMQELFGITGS
Chain of Cytochrome P450 2D6 (Homo sapiens) (P10635 whole entry, looked up): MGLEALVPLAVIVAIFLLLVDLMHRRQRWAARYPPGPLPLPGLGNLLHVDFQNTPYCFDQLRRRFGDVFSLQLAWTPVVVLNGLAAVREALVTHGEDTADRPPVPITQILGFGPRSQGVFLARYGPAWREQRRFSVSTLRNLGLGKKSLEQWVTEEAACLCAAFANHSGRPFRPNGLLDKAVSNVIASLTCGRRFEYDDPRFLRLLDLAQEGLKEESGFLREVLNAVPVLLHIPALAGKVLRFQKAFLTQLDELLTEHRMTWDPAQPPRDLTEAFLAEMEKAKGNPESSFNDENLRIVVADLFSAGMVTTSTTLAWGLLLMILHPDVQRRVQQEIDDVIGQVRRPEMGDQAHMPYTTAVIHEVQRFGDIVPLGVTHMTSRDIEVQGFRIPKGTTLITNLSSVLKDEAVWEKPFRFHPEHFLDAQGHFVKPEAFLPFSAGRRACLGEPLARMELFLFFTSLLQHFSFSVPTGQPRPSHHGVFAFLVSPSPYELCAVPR

| Structure (SMILES) | Potency [1] | outcome [2] | Potency [3] | outcome [4] | Potency [5] | Potency [6] | max activation [7] | Potency [8] | Potency [9] | Potency [10] | activity change, negative = cytotoxicity [1] | caspase activation [2] | activity change, negative = cytotoxicity [3] | caspase-3/7 activation [4] | activity change, negative = cytotoxicity [5] | activation [6] |
| --- | --- | --- | --- | --- | --- | --- | --- | --- | --- | --- | --- | --- | --- | --- | --- | --- |
| COc1cc(C(=O)OC(COCCC(C)C)CN2CCOCC2)cc(OC)c1OC (centres undefined) | inactive | inactive | inactive | inactive | inactive |  |  |  |  |  |  |  |  |  |  |  |
| C[C@H]1C[C@H]2[C@@H]3CCC4=CC(=O)C=C[C@]4(C)[C@H]3C(=O)C[C@]2(C)[C@@]1(O)C(=O)CO | inactive | inactive | inactive | inactive | inactive |  |  |  |  |  |  |  |  |  |  |  |
| CCN(CC#N)c1cccc(C)c1 | inactive | inactive | inactive | inactive | inactive |  |  |  |  |  |  |  |  |  |  |  |
| Clc1cc(Cl)c(Cl)nc1Cl | inactive | inactive | inactive | inactive | inactive | inactive |  |  |  |  |  |  |  |  |  |  |
| COc1ccc2cc1Oc1cc3c(cc1OC)CC[N+](C)(C)[C@H]3Cc1ccc(cc1)Oc1c(OC)c(OC)cc3c1[C@@H](C2)[N+](C)(C)CC3 | inactive | inactive | inactive | inactive | inactive | inactive | 0.186% | inactive | inactive | inactive |  |  |  |  |  |  |
| CN(C)C(=O)Oc1cccc([N+](C)(C)C)c1 | inactive | inactive | inactive | inactive | inactive | inactive | -2.37% |  | inactive | inactive |  |  |  |  |  |  |
| CC1=C(C/C=C(\C)CCC[C@H](C)CCC[C@H](C)CCCC(C)C)C(=O)c2ccccc2C1=O | inactive | inactive | inactive | inactive | inactive | inactive | -2.63% |  | inactive |  |  |  |  |  |  |  |
| NC(=O)N[C@@H](CCC(=O)O)C(=O)O | inactive | inactive | inactive | inactive | inactive | inactive | -3.04% | inactive | inactive | inactive |  |  |  |  |  |  |
| CC(C)COC(=O)c1ccc(N)cc1 | inactive | inactive | inactive | inactive | inactive | 21.1 µM (active) | 0.562% | inactive | inactive | inactive |  |  |  |  |  |  |
| CC(=O)Nc1ccc(OCC(O)CNC(C)C)cc1 (centres undefined) | inactive | inactive | inactive | inactive | inactive | inactive | 0.433% |  | inactive | inactive |  |  |  |  |  |  |
| CC(=O)N[C@H]1[C@H]([C@H](O)[C@H](O)CO)OC(C(=O)O)=C[C@@H]1N=C(N)N | inactive | inactive | inactive | inactive | inactive | inactive | -1.75% |  | inactive | inactive |  |  |  |  |  |  |
| COc1cc(C(=O)NCc2ccc(OCCN(C)C)cc2)cc(OC)c1OC | inactive | inactive | inactive | inactive | inactive | inactive | 4.67% |  | inactive |  |  |  |  |  |  |  |
| CC(C)NNC(=O)c1ccncc1 | inactive | inactive | inactive | inactive | inactive | inactive | -0.682% |  | inactive |  |  |  |  |  |  |  |
| CCOC(=O)OC(C)OC1=C(C(=O)Nc2ccccn2)N(C)S(=O)(=O)c2ccccc21 (centres undefined) | inactive | inactive | inactive | inactive | inactive | inactive | -2.57% |  | inactive | inactive |  |  |  |  |  |  |
| CO/N=C(\C(=O)N[C@@H]1C(=O)N2C(C(=O)O)=C(CSc3nc(=O)c(O)nn3C)CS[C@H]12)c1csc(N)n1 | inactive | inactive | inactive | inactive | inactive | inactive | -3.34% | inactive | inactive |  |  |  |  |  |  |  |
| CN(C)[C@@H]1C(=O)C(C(=O)NCN2CCCC2)=C(O)[C@@]2(O)C(=O)C3=C(O)c4c(O)cccc4[C@@](C)(O)C3C[C@@H]12 (some centres undefined) | inactive | inactive | inactive | inactive | inactive | inactive | 1.07% and -3.86% | inactive | inactive |  |  |  |  |  |  |  |
| CCCCCCCCCCCCCCCCCCO | inactive | inactive | inactive | inactive | inactive | inactive | -0.712% | inactive | inactive | inactive |  |  |  |  |  |  |
| [O-][n+]1cccc(CO)c1 | inactive | inactive | inactive | inactive | inactive | inactive | -1.15% |  | inactive | inactive |  |  |  |  |  |  |
| CCN[C@@H]1C[C@H](N)[C@@H](OC2OC(CN)=CCC2N)[C@H](O)[C@H]1O[C@H]1OC[C@](C)(O)[C@H](NC)[C@H]1O (some centres undefined) |  |  |  |  |  |  | -4.25% |  | inactive |  | 1.73% [at 0.349 µM] | 0.0658% [at 0.349 µM] | 2.16% [at 0.349 µM] | -0.394% [at 0.349 µM] | 3.51% [at 0.349 µM] | -3.06% [at 0.349 µM] |
| CO[C@@]1(NC(=O)C(C(=O)O)c2ccc(O)cc2)C(=O)N2C(C(=O)O)=C(CSc3nnnn3C)CO[C@@H]21 (some centres undefined) | inactive | inactive | inactive | inactive | inactive | inactive | -4.79% | inactive | inactive | inactive |  |  |  |  |  |  |
| Cc1ncc(COP(=O)(O)O)c(C=O)c1O | inactive | inactive | inactive | inactive | inactive | inactive | -2.51% |  | inactive | inactive |  |  |  |  |  |  |
| CN1[C@@H]2CC[C@H]1CC(OC(=O)C(O)c1ccccc1)C2 (some centres undefined) | inactive | inactive | inactive | inactive | inactive | inactive | 2.11% and -0.222% | inactive | inactive | inactive |  |  |  |  |  |  |
| C[N+]1(C)CCCC(OC(=O)C(O)(c2ccccc2)c2ccccc2)C1 (centres undefined) | inactive | inactive | inactive | inactive | inactive | inactive | -3.64% |  | inactive | 4.9 µM (active) |  |  |  |  |  |  |
